Assay outcomes from PubChem.
Most compounds without a hit are left out; they make up all but 12% or so of the library.
Cl transport mod – modulates chloride dependent transport by human KCC2; 190,000 compounds, 2.2% hits; KCC2 cells, thallium flux FluoZin-2 fluorescence; AID 1456; B-score of Tl+ flux slope (higher = more flux/activation; lower = inhibition) at 10 µM;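 active means thallium flux slope and its plate-corrected score both differing from the plate sample mean at a set confidence after two filtering rounds, in either direction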;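 further: slope of fluorescence scaled to starting intensity during 10 to 20 s after thallium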
Insulin prom inh – TRM-6 insulin promoter activity inhibition | 130,000 compounds, 0.9% hits | inhibition, % at 2 µM | TRM-6 cells (human fetal islet line), insulin promoter-eGFP reporter, imaging; reporter expression induced with tamoxifen | AID 1273;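 active means inhibition above the mean plus 3 SD, with well images judged a real hit on visual review, cut at about 60% in these data, passing the limit was not always enough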
Lmaj promast – Leishmania major promastigote growth inhibition | AID 1063 | inhibition, % at 10 µM | 200,000 compounds, 9% hits | Leishmania major promastigotes, resazurin fluorescence viability; in the data active means inhibition above about 50%;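 further: promastigotes grown with compound for 44 hours at 28 °C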
ROMK primary – human ROMK K+ channel modulation, primary screen. B-score at 10 µM. P48048. 130,000 compounds, 2% hits. Tet-inducible ROMK, thallium flux fluorescence; actives lie on both sides;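 active means signal ratio slope over the read window, or its plate-corrected B-score, at least 3 SD from the plate mean, either direction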;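 further: B-score of the F/F0 ratio slope over 7 to 12 s after thallium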
WT yeast gro inh – growth inhibition of WT yeast, mitochondrial fusion screen; mitochondrial fusion phenotypic screen, WT strain; inhibition, % at 10 µM; 190,000 compounds, 2.1% hits; AID 1362; in the data active means inhibition above about 58%; tested in S. cerevisiae
Ins promoter up – MIN6 insulin promoter up-regulation; MIN6 insulin promoter-GFP reporter, high-content imaging; hits give high values; z-score at 5 µM; 190,000 compounds, 0.3% hits; AID 1625;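 active means z-score above 3 at 5 µM with at least 500 cells counted in the well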
* marks the source's active call; other numbers are inactive results; i = inactive; / = no result given.

SMILES	Cl transport mod	Insulin prom inh	Lmaj promast	ROMK primary	WT yeast gro inh	Ins promoter up
Cc1ccc(C(=O)CC2C(=O)N(c3ccccc3)C(=S)N2c2ccccc2)cc1 (stereo not given)	-0.862	-46.7	58.7*	-0.357	30.3	1.44
COc1ccc(C(CNC(=O)/C=C/c2c(Cl)nc3ccccn23)N(C)C)cc1 (stereo not given)	-0.945	/	20.8	0.289	-9.1	-0.18
Cc1ccc([N+](=O)[O-])c(OCCN2CCCCCC2)c1	0.743	-17.2	97.4*	/	-0.7	-0.07
OC(COCC1COc2ccccc2O1)CN1CCN(c2ccccn2)CC1 (stereo not given)	-0.478	3.0	70.4*	/	-0.2	-0.69
COc1cc(NC(=S)NCc2cccnc2)cc(OC)c1	0.631	-8.1	95.8*	/	-18.6	0.84
OC(COc1cccc2ccccc12)CN1CCCC1 (stereo not given)	-0.192	-41.0	100.3*	/	5.8	-0.57
Cc1c(C(=O)N/N=C/C(C)C)[nH]c2ccc([N+](=O)[O-])cc12	-0.993	56.2	51.0*	-0.85	18.1	-0.59
CCOC(=O)CC(=O)CSc1nc(C)cc(-c2cccnc2)c1C#N	1.28	45.8	-6.2	/	0.8	-0.7
C=C(C)CSc1nc2nc(C)c(Br)cc2[nH]1	-0.676	79.3*	5.1	0.854	19.4	0.29
Cc1nn(Cc2ccccc2)c2sc(C(=O)NCc3cccnc3)cc12	-2.5	/	1.1	/	-1.8	-0.48
COc1cc2c(cc1OC)C(C)N(C(C)=O)CC2 (stereo not given)	/	81.0*	-3.9	0.0956	-8.7	/
O=C(N/C=N/OCc1ccc(Cl)cc1Cl)NOCc1ncc(C(F)(F)F)cc1Cl	1.76	-82.8	-2.3	-0.0255	68.8*	0.07
CS(=O)(=O)N(CC(=O)N1CCCC1)c1cc(C(F)(F)F)ccc1Cl	-0.451	16.7	-6.4	-0.455	10.8	/
Nc1ccccc1-c1nc2ccccc2[nH]1	-1.78	93.8*	17.4	-0.828	10.9	-0.67
O=C(CN1CCN(c2ccc(O)cc2)CC1)NC(c1ccccc1)c1ccccc1	0.644	35.7	84.3*	-0.674	6.5	-0.08
COc1ccccc1NS(=O)(=O)c1cc(NC(=O)Nc2ccccc2)ccc1N1CCCCC1	0.334	36.1	91.1*	0.0225	21.1	-1.27
CCC(=O)N/C(N)=N/c1nc(C)c2cc(OC)ccc2n1	0.0268	80.0*	27.8	/	-2.8	0.01
O=C(NCCO)c1ccc2nc(-c3ccco3)c(-c3ccco3)nc2c1	0.697	28.6	-3.3	/	-10.6	-0.26
COCc1cc(C)nc(NC2CCCCC2)c1C#N	-0.638	27.6	-3.0	/	/	0.43
O=C(COC(=O)c1cc(Cl)ccc1[N+](=O)[O-])Nc1cccc2ccccc12	1.38	-35.7	-4.8	-0.765	12.4	1.03
O=c1[nH]c(N/N=C/c2ccccc2)nc2ccccc12	0.843	-13.0	57.8*	/	-6.5	0.15
Cc1ccc(NCc2nc3ccccc3n2CCOc2ccccc2)cc1	-0.386	/	38.0	/	62.8*	0.18
COc1ccc(CCN2C(=O)NC(NC(=O)CCc3ccccc3)(C(F)(F)F)C2=O)cc1OC (stereo not given)	-0.163	-74.1	69.7*	/	10.0	0.03
CCOC(=O)c1c(C)n(C)c2c(C)cc(O)c(OC(=O)CC)c12	/	27.3	-3.8	1.34	-6.7	0
CCn1nc(C(=O)N2CCc3ccccc3C2)c2ccccc2c1=O	-0.832	/	-2.2	/	-5.2	0
SMILES	Cl transport mod	Insulin prom inh	Lmaj promast	ROMK primary	WT yeast gro inh	Ins promoter up
COc1cccc(-c2nnc3sc(C4CCCCC4)nn23)c1	-0.191	-28.6	5.3	-0.576	-10.7	-0.12
CCOc1ccc2nc(NCCNC(=O)Nc3ccccc3)c(C#N)cc2c1	/	/	8.8	-0.0461	7.7	-0.83
Cc1ccc(CON=C2CCN(c3ncc(C(F)(F)F)cc3Cl)CC2)cc1	0.124	13.3	-6.5	/	40.6	-0.16
O=C(CCc1ccccc1)NC(c1cccs1)c1cc(Cl)c2cccnc2c1O (stereo not given)	/	-114.6	98.8*	0.0571	35.2	-5.53
CCCn1c(CNc2ccc(Br)cc2)nc2ccccc21	-1.65	/	97.4*	/	44.0	-0.26
CCCn1cc(CN2CCCC(C(=O)c3cccc(OC(C)C)c3)C2)c(C)n1 (stereo not given)	0.822	30.4	73.8*	-0.687	11.8	/
CCOC(=O)NC(NCc1cccc(C(F)(F)F)c1)(C(F)(F)F)C(F)(F)F	0.145	/	-6.8	0.842	-18.7	0.07
C=CCc1ccc(O)c(-c2ccc(O)c(CC=C)c2)c1	0.333	/	17.4	/	63.3*	-0.47
Cc1cc(C)c(C#N)c(SCc2ccc(C#N)cc2)n1	-1.19	3.6	-2.9	/	-4.0	-0.89
